{
  "source": "PubChem BioAssay (NCATS)",
  "note": "Results filed as inconclusive are left out. Unmarked numbers belong to inactive results. Calls follow the shape of the dose curve; as a rule, active = well fitted inhibition curve with a large enough effect; inconclusive = small, poorly fitted or top-dose-only effect; inactive = no such curve, though single readings can be large or run the other way. % is scaled to controls: 0 for no effect and ±100 for the full control effect.",
  "data": [
    {"biological_target": "Cytochrome P450 3A4 (Homo sapiens) (UniProt P08684)", "sequence (P08684 whole entry, looked up)": "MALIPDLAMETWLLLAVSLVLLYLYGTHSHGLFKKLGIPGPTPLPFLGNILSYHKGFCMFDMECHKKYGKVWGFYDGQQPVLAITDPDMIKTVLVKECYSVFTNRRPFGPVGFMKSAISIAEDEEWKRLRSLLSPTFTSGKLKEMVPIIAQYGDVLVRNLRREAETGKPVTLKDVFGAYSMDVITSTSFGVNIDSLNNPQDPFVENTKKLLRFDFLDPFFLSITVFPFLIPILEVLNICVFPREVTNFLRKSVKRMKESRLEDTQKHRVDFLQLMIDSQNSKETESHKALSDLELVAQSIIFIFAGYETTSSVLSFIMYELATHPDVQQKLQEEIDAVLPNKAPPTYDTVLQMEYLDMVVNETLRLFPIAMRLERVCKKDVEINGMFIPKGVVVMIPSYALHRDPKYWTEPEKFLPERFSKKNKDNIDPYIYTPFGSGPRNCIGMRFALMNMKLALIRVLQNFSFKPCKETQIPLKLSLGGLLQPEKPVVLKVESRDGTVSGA", "assay": "qHTS Assay for Inhibitors and Substrates of Cytochrome P450 3A4 (AID 884); also: nearly all actives have a fitted effect of over 50% in size", "details": "recombinant CYP3A4, Luciferin-PPXE luminescence; series mostly up to 57.1 µM; activity change, negative = inhibition: at the top concentration", "description": "NIH Molecular Libraries Screening Centers Network [MLSCN]\nNIH Chemical Genomics Center [NCGC]\nThe P450 gene superfamily is involved in the metabolism and clearance of xenobiotics. This assay used human CYP3A4 to measure the dealkylation of luciferin-6' phenylpiperazinylyl (Luciferin-PPXE; […]) to luciferin. The luciferin is then measured by luminescence after the addition of a luciferase detection reagent. Luciferin-PPXE concentration in the assay was equal to its KM for CYP3A4. Inhibitors and some substrates limit the production of luciferin, and decrease measured luminescence.\nNCGC Assay Protocol Summary:\nTwo uL of enzyme and substrate mix (final concentrations: 20nM CYP3A4, 25uM Luciferin-PPXE, 200mM KPO4) were dispensed into a white, solid bottom 1536-well microtiter plate. 23nL of compound was transferred by a pin tool. The plate was incubated at RT for 10 min. Two uL of an NADPH regeneration solution (Promega supplied reagent) was dispensed and the reaction was allowed to continue for 60 min at RT. Then the reaction was stopped by reconstituted luciferin detection buffer. After another 20 min of incubation the plate was read on the ViewLux (Perkin Elmer) at 60 sec exposure and 2x2 binning. This protocol was carried out with Promega-Glo reagents and further information can be found at http://www.promega.com/tbs/tb325/tb325.pdf. Data were normalized to the to AC100 inhibition (57 uM ketoconazole).\nKeywords: P450, CYP3A4, Luciferase, MLSMR, MLSCN, NIH Roadmap, qHTS, NCGC", "units": {"activity change, negative = inhibition": "%"}, "values": [
      {"smiles": "CO[Si](CCCNCCC[Si](OC)(OC)OC)(OC)OC", "activity change, negative = inhibition": -13.3},
      {"smiles": "CCc1ccccc1", "activity change, negative = inhibition": -4.56},
      {"smiles": "ON=C1CCCCC1", "activity change, negative = inhibition": -4.98},
      {"smiles": "COC(=O)CCCC(=O)OC", "activity change, negative = inhibition": -3.65},
      {"smiles": "CC(C=O)Cc1ccc(C(C)(C)C)cc1", "note": "(stereo not given)", "activity change, negative = inhibition": -5.4},
      {"smiles": "NC=O", "activity change, negative = inhibition": 12.4},
      {"smiles": "BrC(Br)C(Br)Br", "activity change, negative = inhibition": -7.16},
      {"smiles": "Cc1cscn1", "activity change, negative = inhibition": -28.8},
      {"smiles": "CC(C)N=C=NC(C)C", "activity change, negative = inhibition": -8.63},
      {"smiles": "CSc1ccc(C=O)cc1", "activity change, negative = inhibition": -7.8},
      {"smiles": "Nc1cccc(C(F)(F)F)c1", "activity change, negative = inhibition": -12.6},
      {"smiles": "CC(O)CC(C)O", "note": "(stereo not given)", "activity change, negative = inhibition": -8.79},
      {"smiles": "CC/C=C1/OC(=O)c2ccccc21", "activity change, negative = inhibition": -24},
      {"smiles": "O=Cc1ccc(Cl)cc1", "activity change, negative = inhibition": -9.08},
      {"smiles": "CC(C)=C1CCC(C)CC1=O", "note": "(stereo not given)", "activity change, negative = inhibition": -8.49},
      {"smiles": "CC(=O)C1(C)CC2=C(CCCC2(C)C)CC1C", "note": "(stereo not given)", "activity change, negative = inhibition": -12.2},
      {"smiles": "CCCC=O", "activity change, negative = inhibition": -18.1},
      {"smiles": "O=Nc1ccc(NO)cc1", "activity change, negative = inhibition": -5.28},
      {"smiles": "CC(=O)Nc1ccc(C)cc1", "activity change, negative = inhibition": -20.2},
      {"smiles": "OC(CCl)CCl", "activity change, negative = inhibition": 7.03},
      {"smiles": "Cc1cccc([N+](=O)[O-])c1C(=O)O", "activity change, negative = inhibition": -1.08},
      {"smiles": "O=C(O)CNC(=O)c1ccc(CO)o1", "activity change, negative = inhibition": -11},
      {"smiles": "Cc1cccc(C(=O)O)c1", "activity change, negative = inhibition": -18.3},
      {"smiles": "O=[N+]([O-])c1c(Cl)cc(Cl)cc1Cl", "activity change, negative = inhibition": -22.2},
      {"smiles": "CCOCCO", "activity change, negative = inhibition": 1.6},
      {"smiles": "CC(=O)OCCC(C)C", "activity change, negative = inhibition": 0.418},
      {"smiles": "O=C(Cl)c1c(Cl)cccc1Cl", "activity change, negative = inhibition": -12.5},
      {"smiles": "CNC(=O)c1ccccc1", "activity change, negative = inhibition": -6.97},
      {"smiles": "Nc1nc2ccccc2[nH]1", "activity change, negative = inhibition": -0.65},
      {"smiles": "CC(C)=CCl", "activity change, negative = inhibition": 0.529},
      {"smiles": "Nc1ccc(Cl)cc1[N+](=O)[O-]", "activity change, negative = inhibition": -26.3},
      {"smiles": "CC/C(C)=N/O", "activity change, negative = inhibition": -6.45},
      {"smiles": "NC(=O)c1cccc([N+](=O)[O-])c1", "activity change, negative = inhibition": -6.97},
      {"smiles": "COC(=O)CC#N", "activity change, negative = inhibition": -3.54},
      {"smiles": "CCCOCC(C)O", "note": "(stereo not given)", "activity change, negative = inhibition": -11.7},
      {"smiles": "CCOc1ccc(NC(C)=O)cc1N", "activity change, negative = inhibition": -15.7},
      {"smiles": "CNc1ccccc1", "activity change, negative = inhibition": -5.56},
      {"smiles": "CCCCCCO", "activity change, negative = inhibition": -5.25},
      {"smiles": "Nc1cccc([N+](=O)[O-])c1", "activity change, negative = inhibition": -8.96},
      {"smiles": "FC(F)(F)c1ccccc1Cl", "activity change, negative = inhibition": -3.39}
    ]}
  ]
}
